# High-throughput results from PubChem.
# RBX1-CUL1 inh: human ROC1-CUL1 E3 ligase inhibition; inhibition, % at 10 µM; in vitro K48 di-Ub FRET, acceptor:donor ratio, 45 min; AID 1347404; actives 0.6% (n = 140,000); P62877+Q13616; in the data active = inhibition above about 25%
# Target sequence (P62877 whole entry, looked up): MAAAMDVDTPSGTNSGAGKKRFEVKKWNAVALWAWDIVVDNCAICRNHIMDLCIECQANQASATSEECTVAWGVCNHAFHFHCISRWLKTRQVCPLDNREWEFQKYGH
# Target sequence (Q13616 whole entry, looked up): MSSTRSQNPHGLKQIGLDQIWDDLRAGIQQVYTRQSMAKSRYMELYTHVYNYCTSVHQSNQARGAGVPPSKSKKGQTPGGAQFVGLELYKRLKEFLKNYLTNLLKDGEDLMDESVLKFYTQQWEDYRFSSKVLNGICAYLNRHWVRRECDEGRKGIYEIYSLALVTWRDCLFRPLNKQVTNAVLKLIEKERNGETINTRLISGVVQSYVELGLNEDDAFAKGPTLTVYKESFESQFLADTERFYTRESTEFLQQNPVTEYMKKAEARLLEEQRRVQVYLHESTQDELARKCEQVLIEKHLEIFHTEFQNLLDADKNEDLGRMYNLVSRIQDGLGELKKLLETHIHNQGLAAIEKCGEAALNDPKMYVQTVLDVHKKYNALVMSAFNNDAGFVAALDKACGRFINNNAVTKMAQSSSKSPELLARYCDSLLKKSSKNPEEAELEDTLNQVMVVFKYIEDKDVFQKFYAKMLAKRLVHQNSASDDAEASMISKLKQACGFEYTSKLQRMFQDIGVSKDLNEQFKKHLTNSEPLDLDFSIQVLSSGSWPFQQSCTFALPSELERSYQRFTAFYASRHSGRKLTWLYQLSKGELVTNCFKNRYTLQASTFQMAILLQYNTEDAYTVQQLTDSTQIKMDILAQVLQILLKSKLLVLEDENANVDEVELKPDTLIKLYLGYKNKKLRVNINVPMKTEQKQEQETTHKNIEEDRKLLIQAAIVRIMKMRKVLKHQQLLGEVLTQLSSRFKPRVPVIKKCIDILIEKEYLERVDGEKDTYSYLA
# An asterisk follows results filed as active. The full list was thinned out, with hits kept by preference.
SMILES,RBX1-CUL1 inh
Cc1cc(C=C2C(=O)NC(=S)NC2=O)c(C)n1-c1cccc(C(F)(F)F)c1,26*
O=C1NC(=S)NC(=O)C1=Cc1ccc(O)c(O)c1,10
COc1ccc(N2C(=O)/C(=C/c3cccn3-c3cccc(C(=O)O)c3)C(=O)NC2=S)c(OC)c1,63*
COc1cccc(OC)c1C(=O)Nc1ccc(Cl)cc1C(=O)c1ccccc1,4
CC(C)NC(=O)c1cn(Cc2ccccc2)cc(C(=O)N2CCC(Cc3ccccc3)CC2)c1=O,1
CC1(C)CC(=O)CC(=NCCN2CCN(C(=O)Cc3ccc(Cl)cc3)CC2)C1,15
NC(=O)CCN1CCN(C(=O)Cc2cccnc2)CC1,6
COc1ccc(-n2c(/C=C/c3cccc(Br)c3)nc3ccccc3c2=O)cc1,7
CC1=CC(=C2C(=O)NC(=O)NC2=O)C=C(C)N1c1ccc(C(=O)O)cc1,-1
NN=C1C(=Cc2ccccc2Cl)N2CCC1CC2,12
COCCN(C(=O)c1cn(Cc2ccccn2)cc(C(=O)NC2CCCCCCC2)c1=O)C(C)C,5
OC(c1ccc(F)cc1)(c1ccc(F)cc1)c1cnc[nH]1,-1
CCOC(=O)C1CCC2(C)C3CCC4(C)C(O)CCC4C3CC[C@H]2C1 (stereo partly specified),-2
O=C1NC(=S)NC(=O)C12C(c1ccccc1)NC(=S)NC2c1ccccc1 (stereo unspecified),35*
CC1(C(=O)O)CCCC2(C)c3cc(O)c([N+](=O)[O-])cc3CCC12 (stereo unspecified),13
CC(C)(C)N1C(=O)NC(=O)/C(=C/c2c(Cl)cccc2Cl)C1=O,26*
CCCC1=C(C(=O)OCC)C2(C(=O)Nc3ccc(Br)cc32)C(C(=O)OCc2ccccc2)C(=N)O1 (stereo unspecified),-4
CNC(=O)Oc1c(Br)cc2sc(=O)oc2c1Br,34*
CN(C)C(=O)Oc1c(Br)cc(Br)c(OC(=O)N(C)C)c1Br,9
O=C1NC(=S)NC(=O)C1=Cc1cn(Cc2ccc(Cl)cc2Cl)c2ccccc12,1
CCCCOC(=O)C1C2c3ccccc3C(c3ccccc32)C1C(=O)OCCCC (stereo unspecified),6
CCC1(CC)C(=O)NC(=NCCc2ccc(O)cc2)NC1=O,2
COC(=O)c1ccc(-n2c(C)cc(/C=C3\C(=O)NC(=S)N(c4cccc(Cl)c4Cl)C3=O)c2C)c(C)c1,31*
CC1=C(C(=O)OC(C)C)C2(C(=O)Nc3ccc(Br)cc32)C(C(=O)OCc2ccccc2)C(=N)O1 (stereo unspecified),10
CCCc1c(C)nc(N2CCN(C)CC2)[nH]c1=O,3
SMILES,RBX1-CUL1 inh
Cc1c(Cl)cccc1N1C(=O)/C(=C/c2cc(C)n(-c3ccc(C(=O)O)cc3)c2C)C(=O)NC1=S,35*
CCSc1nc2c(c(-c3ccsc3)c1C#N)CN(C)CC2,-3
CN1CCN(c2n[nH]c(N)n2)CC1,-12
COc1cc(C=C2C(=O)NC(=S)NC2=O)ccc1OCc1ccc(F)cc1,-5
Cc1ccc(OCCn2c(C)c(C=C3C(=O)NC(=S)NC3=O)c3ccccc32)c(C)c1,6
CCc1nn(Cc2ccc(Cl)cc2)c(=N)s1,1
O=C(c1cn(Cc2ccccc2F)nn1)N1C[C@H]2C[C@@H](C1)c1cccc(=O)n1C2,3
Brc1ccc(-n2nnnc2C2(N3CCOCC3)CCCCC2)cc1,8
Cc1ccc(N2C(=O)/C(=C\c3ccc(-c4cccc(C(=O)O)c4)o3)C(=O)NC2=S)cc1,90*
N#CCCSC1c2ccccc2-c2ccccc21,7
CCOc1ccc(C2=C(C=C3C(=O)NC(=O)NC3=O)C(c3ccccc3C)c3ccccc3O2)cc1 (stereo unspecified),6
COc1ccc(C=C2C(=O)NC(=S)NC2=O)cc1OC(=O)c1ccccc1,1
CCCCOC(=O)c1cc(-c2ccc(C=C3C(=O)NC(=O)NC3=O)o2)ccc1Cl,98*
CC1(C)CC(C)(Br)C(=O)O1 (stereo unspecified),0
C=CCOC(=O)C1=C(C)OC(=N)C(C#N)C12C(=O)Nc1ccc(Cl)cc12 (stereo unspecified),7
COc1ccc(C2/C(=N/O)Oc3c2c(=O)oc2ccccc32)cc1 (stereo unspecified),-2
Clc1cncc(NC2=NCCN2)n1,-1
COC(=O)C(OC(=O)Nc1ccc(OC)c(Cl)c1)(c1ccccc1)c1ccccc1,8
O=C1NC(=S)N(c2ccccc2)C(=O)/C1=C\c1ccc(OCc2ccccc2)c(C(=O)O)c1,10
Cc1cc(/C=C2\C(=O)NC(=S)N(c3cccc(Cl)c3Cl)C2=O)c(C)n1-c1cc(C(=O)O)cc(C(=O)O)c1,96*
CN1CC2CN(C)CC(C1)C(=O)N2,3
COC(=O)C1=C(C)NC2(C)CC1c1ccccc1O2 (stereo unspecified),12
CC1CN(c2ccc([N+](=O)[O-])cc2[N+](=O)[O-])CCN1 (stereo unspecified),-4
COC(=O)C1(O)c2ccccc2-c2ccccc21,6
c1ccc(CCN2CCN(c3ccc(C4CCCC4)cc3)CC2)cc1,4
Cc1cc(C=C2C(=O)NC(=S)NC2=O)c(C)n1-c1ccc2c(c1)OCO2,52*
OCN1CCN(CO)C2C1N(CO)CCN2CO (stereo unspecified),8
COc1ccc(-n2cccc2C=C2C(=O)NC(=O)NC2=O)cc1,14
Fc1ccc(/C=C/CN2CCN(CCOC3c4ccccc4CCc4ccccc43)CC2)cc1,2
O=C1NC(=S)NC(=O)C1=Cc1c(Cl)cccc1Cl,3
